According to PMC5540273 (PLoS ONE, 2017):

test system: CLK1; conditions: concentration: 1 μM,replicates: in singlicate; n = 1
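Note: KINOMEscan kinase panel screen.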

SMILES	%Inh [%]
COC(=O)Nc1nc2cc(Oc3ccc(NC(=O)Nc4cc(C(F)(F)F)ccc4Cl)cc3)ccc2[nH]1.Cl [GW697465]	34
O=C(Nc1n[nH]c2cc(-c3ccco3)ccc12)C1CC1 [SB-737447]	28
Cc1cccc2c(-c3ccncc3)c(-c3ccc(F)cc3)nn12.Cl [GW461487]	17
CN1CCN(CCNc2nc3cc(Oc4ccc(NC(=O)Nc5cc(C(F)(F)F)ccc5F)cc4)ccc3[nH]2)CC1.Cl.Cl [GW768504]	2
c1ccc(Oc2ccc(Nc3ccnc4ccc(-c5ccccn5)cc34)cc2)cc1 [GW407034]	14
CC(=O)Nc1nc2cnc(Nc3cc(NC(=O)c4cccc(CC(C)(C)C#N)c4)ccc3C)nc2s1	0
O=C(NCC1CC1)c1ccc(-c2cc(C(=O)NC3CC3)ccc2F)cc1 [GW810445]	0
Cc1ccc(CC(=O)N2CCc3cc(-c4cn(C)c5ncnc(N)c45)ccc32)cc1 [GSK2634758]	13
CSc1nccc(-c2c(-c3ccc(F)cc3)ncn2CCCN2CCOCC2)n1.Cl [SB-217146]	0
O=C(Nc1ccccc1)c1cccc(Oc2ccc3nccn3n2)c1	0
COc1cccc(C2=C(Nc3cccc(Cl)c3)C(=O)NC2=O)c1 [SB-341556]	69
Cn1ccc2ncnc(Oc3ccc(NC(=O)Nc4cccc(C(F)(F)F)c4)c(Cl)c3)c21	0
Cc1ccn2nc(-c3ccc(F)cc3)c(-c3ccncc3)c2c1.Cl [GW457859]	22
CCCC(=O)Nc1n[nH]c2ncccc12 [SB-601436]	2
Cn1ccc2ncnc(Oc3ccc(NC(=O)Nc4cccc(C(F)(F)F)c4)c(F)c3)c21	13
C[C@@H]1CNc2c(sc3ccc4nc(-c5ccc(O)cc5)ccc4c23)C(=O)N1	97.3
N#Cc1cccc(C(=O)NC2CCN(c3ccnc(Nc4ccc(F)cc4)n3)C2)c1 (stereo not shown) [GSK1379708]	14
Nc1nccc(-c2ccc3c(N)n[nH]c3c2)n1 [GSK1034945]	98
COc1cccc(CNC(=O)NC2CCN(c3ccnc(Nc4cc(OC)c(OC)c(OC)c4)n3)C2)c1 (stereo not shown) [GSK1379765]	21

SMILES	%Inh [%]
COc1cc2c(Nc3ccc(NC(=O)c4ccccc4)cc3)ncnc2cc1OCCCN1CCOCC1 [GSK301329]	10
CC(=O)Nc1ccc(-c2cc3ncnc(SCC(=O)O)c3s2)cc1	31
CCn1c(-c2nonc2N)nc2cncc(Br)c21 [SB-738004]	22
CCOC(=O)N1CCC(n2cnc(-c3ccc(F)cc3)c2-c2ccnc(N)n2)CC1 [SB-219952]	0
NC(=O)Nc1sc(-c2ccc(F)cc2)cc1C(N)=O [GW789449]	9
COc1cc2ncn(-c3cc(OCC4CCCCC4)c(C(N)=O)s3)c2cc1OC [GSK204559]	35
Cl.Cl.NC[C@H](CC1CCCCC1)NC(=O)c1ccc(-c2ccnc3[nH]ccc23)s1 [GSK1581428]	85
Cc1n[nH]c2cc(Nc3ccnc(Nc4cccc(CN5CCOCC5)c4)n3)ccc12 [GW682569]	29
Cc1ccc(Nc2ccnc(Nc3ccc4c(c3)CS(=O)(=O)C4)n2)cc1O.Cl [GW579362]	81
Cc1ccc2c(-c3ccnc(Nc4ccc(C(F)(F)F)cc4)n3)cnn2n1 [GW819776]	83
CS(=O)(=O)c1cccc(CNc2nc(Nc3ccc4c(c3)[C@@H]3C[C@@H]4CNC3=O)ncc2C(F)(F)F)c1	81
Cl.c1ccc(Oc2ccc(Nc3ccnc4cc(-c5ccc(CN6CCNCC6)o5)ccc34)cc2)nc1 [GW567142]	25
CN(c1ccc2c(c1)nc(NCc1ccc(F)cc1)n2C)c1ccnc(Nc2ccc(CS(C)(=O)=O)cc2)n1.Cl [GW813244]	13
CS(=O)c1ccc(-c2coc3ccc(-c4n[nH]c(=O)o4)cc23)cc1 (stereo not shown)	20
Cn1ccc2ncnc(Oc3ccc(NC(=O)Nc4ccnc(C(F)(F)F)c4)c(Cl)c3)c21	0
C[C@@H]1CCN(C(=O)N2CCCC2)C[C@@H]1N(C)c1ncnc2[nH]ccc12	4
CCn1c(-c2nonc2N)nc2cncc(CNC3CCNCC3)c21.Cl [SB-747651]	31
Cc1cccc(-c2nc(Nc3ccncc3)c3sccc3n2)n1 [GW869641]	4
